This is an account of results in ChEMBL document CHEMBL3988442, “University of Dundee, Small-Polar-MMV Screening Library” (2021).

Each structure is given as a SMILES string.

Experiment [1] addresses T1, Aspartate--tRNA(Asp/Asn) ligase (Mycobacterium tuberculosis (strain ATCC 25618 / H37Rv)) (UniProt P9WFW3).
T1 sequence (whole entry): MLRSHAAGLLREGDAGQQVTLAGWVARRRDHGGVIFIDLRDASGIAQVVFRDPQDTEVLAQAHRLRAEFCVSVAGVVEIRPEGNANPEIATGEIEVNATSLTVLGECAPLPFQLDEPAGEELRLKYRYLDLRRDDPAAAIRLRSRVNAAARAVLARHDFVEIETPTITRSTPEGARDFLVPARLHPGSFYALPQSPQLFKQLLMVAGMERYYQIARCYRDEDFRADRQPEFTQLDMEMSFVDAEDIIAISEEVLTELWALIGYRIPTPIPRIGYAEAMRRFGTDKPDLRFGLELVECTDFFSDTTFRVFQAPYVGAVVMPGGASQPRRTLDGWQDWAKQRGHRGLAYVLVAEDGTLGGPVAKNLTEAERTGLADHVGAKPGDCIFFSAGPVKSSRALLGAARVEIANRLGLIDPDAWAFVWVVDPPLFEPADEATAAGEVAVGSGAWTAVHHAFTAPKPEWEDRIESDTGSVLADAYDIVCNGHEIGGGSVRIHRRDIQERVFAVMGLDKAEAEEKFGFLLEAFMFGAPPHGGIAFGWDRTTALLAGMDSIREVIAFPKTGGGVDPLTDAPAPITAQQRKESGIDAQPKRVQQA
Kind of experiment: Assay for Asp RNA synthetase-1 from Mycobacterium tuberculosis. It counts as functional. The arrangement: scale not given: direction of the effect not stated beside the values. The note with it: 30 µM.

Experiment [2] addresses Shiga toxin 2 (Escherichia coli O157:H7) (UniProt P09385+P09386). Nature of the experiment: E. coli 0.157:H7 Shiga Toxin SOP - stx2 screening assay. The format is functional. The arrangement: scale not given: direction of the effect not stated beside the values. The note with it: 30 µM.

For `CC(C)c1nc(C2CCCN2Cc2ccccc2C#N)no1` (stereo unspecified), the values for the Percent Effect in experiment [1] and in experiment [2] were -6.4% and -29.9%, respectively.

For the compound `Cc1cc2cc(C(=O)N[C@@H]3CC[C@@H](N4CCOCC4)[C@@H]3O)ccc2o1`, the results for the Percent Effect in experiment [1] and in experiment [2] were 2.49% and 4.91%, respectively.

As to `O=C(c1ccc(Cl)cc1)N1CCCn2nnc(Cn3cccn3)c2C1`, the figures for the Percent Effect in experiment [1] and in experiment [2] were -1.14% and -4.47%, respectively.

Consider `CC(C)(C)c1nc(CN(Cc2cccs2)C2CCS(=O)(=O)C2)no1` (stereo unspecified), for which the Percent Effect in experiment [1] turned out to be 1.32%; in experiment [2] it was 24.2%.

On to `CN(C)c1ncccc1CNC(=O)N1CCCC1CN1CCCCC1` (stereo unspecified), for which the Percent Effect in experiment [1] was -2.19%; in experiment [2] it was -17.9%.

Regarding `CC(NC(=O)NCCCn1cncn1)c1ccccc1Cl` (stereo unspecified), the Percent Effect in experiment [1] is 9.3%; in experiment [2], -26.7%.

As for `Cn1cc(C2CCCN2C(=O)CCCOCc2ccccc2)cn1` (stereo unspecified), the Percent Effect in experiment [1] is -6.77%; in experiment [2], -16.1%.

`Cc1ccccc1CC(=O)N(C)C1CCCC1`: the values for the Percent Effect in experiment [1] and in experiment [2] were -6.33% and -21%, respectively.

Regarding `COc1cc(N2CCCC(c3nccn3Cc3cscn3)C2)nc(N)n1` (stereo unspecified), the Percent Effect in experiment [1] was -2.33%; in experiment [2] it was 14.5%.

`CCC1(CO)CCCN(c2ncccc2C#N)C1` (stereo unspecified): the Percent Effect in experiment [1] was -1.73%; in experiment [2], -8.75%.

`O=C(c1cccc2c1OCCO2)N1CCCC(n2ccnc2)C1` (stereo unspecified): the figures for the Percent Effect in experiment [1] and in experiment [2] were -1.01% and 21.1%, respectively.

`Cc1cnn(C2CCCN(C(=O)Cc3cn4ccccc4n3)C2)c1` (stereo unspecified): the Percent Effect in experiment [1] is -6.71%; in experiment [2], -40.6%.

For the compound `CC(NC(=O)CCOc1ccccc1Cl)c1nnc2n1CCC2` (stereo unspecified), the Percent Effect in experiment [1] was -1%; in experiment [2] it was 22.6%.

Take `Cc1cnn(CC2CCCN2CCCc2nc3ccccc3o2)c1` (stereo unspecified): the Percent Effect is 1.34% in experiment [1] and -14.6% in experiment [2].

Regarding `CN1CCCN(C(=O)c2ccc3c(c2)nc(N2CCOCC2)n3C)CC1`, the Percent Effect in experiment [1] is -3.09%; in experiment [2], -5.95%.

On to `Cc1csc(N2CCN(CC(=O)Nc3nncs3)CC2C)n1` (stereo unspecified), for which the Percent Effect in experiment [1] is -3.09%; in experiment [2] it was 3.44%.

Regarding `c1cnnc(N2CCCC2CNCc2nc3ccccc3o2)c1` (stereo unspecified), the figures for the Percent Effect in experiment [1] and in experiment [2] were 7.18% and -25.7%, respectively.

On to `COc1cc(CNCCc2cnn(C)c2)cc2c1OCCO2`, for which the Percent Effect was -1.03% in experiment [1] and 10.4% in experiment [2].
